Results on 40 compounds are retold here after the supplement of paper PMC9177965.

Several values for one entry are separate records, joined by “and”; a condition that tells them apart may be missing. Equal values may be shown once.

In the test the test system is HT29 RNF43 G659fs (RNF43 659mut, CRISPR-edited). As to the kind of experiment: cell viability activity relative to DMSO (negative = inhibition); higher = more viable cells (less growth inhibition). Conditions: 5 µM; 96 h. The procedure:
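Broad Repurposing Library primary screen at a single dose of 5 uM. HT29 sg-Ctrl and HT29 RNF43 G659fs CRISPR-edited isogenic cells were seeded at 2500 cells/well in 384-well plates in duplicate and treated for 96 h. Viability was read by CellTiter-Glo and reported as % activity relative to DMSO, with MG132 as the positive control (negative = growth inhibition).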
`O=C(Nc1ccccc1-c1cn2c(CN3CCNCC3)csc2n1)c1cnc2ccccc2n1`: the cell viability activity was -74.8%.
Consider `CN1CCCN=C1COC(=O)C(O)(c1ccccc1)C1CCCCC1` (stereo not given), for which the cell viability activity was -55.3%.
In the case of `COc1cc2c(cc1OC)-c1cc3nc4ccccc4nc3n1C(C)(C)C2` it was -64.4%; in that of `CC1(C)CC(=O)c2c(C(F)(F)F)nn(-c3ccc(C(N)=O)c(N[C@H]4CC[C@H](OC(=O)CN)CC4)c3)c2C1`, -89.4% and -91.3% and -87.7%.
With `C=CCNC1=C2C[C@@H](C)C[C@H](OC)[C@H](O)[C@@H](C)/C=C(\C)[C@H](OC(N)=O)[C@@H](OC)/C=C\C=C(/C)C(=O)NC(=CC1=O)C2=O`, the cell viability activity is -90.1%.
The value for `CN1CC[C@H](c2c(O)cc(O)c3c(=O)cc(-c4ccccc4Cl)oc23)[C@H](O)C1` was -83.4%; that for `CN(C)Cc1c(C(=O)NCCOc2ccc(C(=O)NO)cc2)oc2ccccc12` was -94.9%; that for `Nc1ncccc1-c1nc2ccc(-c3ccccc3)nc2n1-c1ccc(C2(N)CCC2)cc1` was -70.4%.
The value for `CC(C)(C)c1ccc(-c2nc3ccccc3[nH]2)cc1` was -58.2%; that for `Cn1cc(-c2ccc(S(=O)(=O)n3ccc(/C=C/C(=O)Nc4ccccc4N)c3)cc2)cn1` was -62.6%; that for `Cc1ccc(C(=O)N(CCCN)[C@@H](c2oc3cc(Cl)ccc3c(=O)c2Cc2ccccc2)C(C)C)cc1` was -63.6%.
In the case of `COc1ccc(S(=O)(=O)N(C(C)=O)c2ccccc2/C=C/c2cc[n+]([O-])cc2)cc1` it was -65.7%.
For `Cc1c(C(=O)Nc2ccc(N3CCC(N4CCOCC4)CC3)c(C#N)c2)cnn1-c1ccc(Cl)cc1`, the cell viability activity is -36.4%.
The value for `CNc1ncc2cc(-c3cc(NC(=O)NCCC(C)(C)C)c(F)cc3C)c(C)nc2n1` was -69%.
In the case of `CCCCCC(O)c1cccc(OCc2ccc3ccccc3n2)c1` (stereo not given) it was -71.3%.
Take `O=C(Nc1ccncc1)Nc1ccc(-c2nc(N3CCOCC3)nc(N3C4CCC3COC4)n2)cc1`: the cell viability activity was -64.5%.
On to `COC(=O)c1ccc2c(C(=Nc3ccc(N(C)C(=O)CN4CCN(C)CC4)cc3)c3ccccc3)c(O)[nH]c2c1`, for which the cell viability activity is -73.8%.
As for `Nc1ccc(F)cc1NC(=O)c1ccc(CNC(=O)/C=C/c2cccnc2)cc1`, the cell viability activity was -39.6%.
In the case of `Fc1cc(-c2cccc3ncc(-c4cnn(C5CCNCC5)c4)nc23)cc(F)c1CN1CCOCC1` it was -93.7%.
The value for `Cn1ccc2cc(NC(=O)Nc3cccnc3)ccc21` was -29.2%.
In the case of `CCCOc1ccc2[nH]c(NC(=O)OC)nc2c1` it was -69.6%.
For the compound `COc1cc2ncn(-c3cc(OCc4ccccc4C(F)(F)F)c(C(N)=O)s3)c2cc1OC`, the cell viability activity is -72.5%.
In the case of `COC(=O)[C@]12CCC(C)(C)C[C@H]1[C@H]1C(=O)C=C3[C@@]4(C)C=C(C#N)C(=O)C(C)(C)[C@@H]4CC[C@@]3(C)[C@]1(C)CC2` it was -96.8%; in that of `Cc1ccc(S(=O)(=O)C=CC#N)cc1`, -98.8%.
The value for `Cc1nnc(C[C@@H]2C=C(c3ccc(Cl)cc3)c3ccccc3-n3c(C)nnc32)o1` was -63.5%; that for `CN1CCN(Cc2ccc(Nc3ncc(Cl)c(Nc4ccccc4S(=O)(=O)N(C)C)n3)cc2)CC1` was -94.8%.
The value for `CO[C@@H]1[C@H](N(C)C(=O)c2ccccc2)C[C@H]2O[C@]1(C)n1c3ccccc3c3c4c(c5c6ccccc6n2c5c31)C(=O)NC4` was -53.8%; that for `COC(=O)Nc1nc2cc(C(=O)c3ccc(F)cc3)ccc2[nH]1` was -46.6%; that for `CCN(CC)CCOc1ccc(Nc2ncc3cc(-c4c(Cl)cccc4Cl)c(=O)n(C)c3n2)cc1` was -86.7%.
On to `COc1cccc(OCCCN)c1-c1cc(Nc2cnc(C#N)cn2)n[nH]1`, for which the cell viability activity was -78.2%.
Consider `Cc1nc(C#Cc2ccnc(Cl)c2)c(C)n1-c1ccc(OC(F)(F)F)cc1`, for which the cell viability activity was -25.5%.
In the case of `C1=N/C2=N/c3ccc(OCCN4CCCC4)c(c3)COC/C=C/COCc3cccc(c3)C(=C1)N2` it was -41.5%; in that of `CC(C)/N=c1\cc2n(-c3ccc(Cl)cc3)c3ccccc3nc-2cc1Nc1ccc(Cl)cc1`, -75.3%.
As to `Cc1nc(NC(=O)N2CCC[C@H]2C(N)=O)sc1-c1ccnc(C(C)(C)C(F)(F)F)c1`, the cell viability activity was -49.8%.
Take `CCN1CCN(c2ccc(C(C)(C)NC(=O)c3cc4[nH]c5ccccc5c(=O)c4cc3F)cn2)CC1`: the cell viability activity is -45.9%.
The value for `N#Cc1ccc(COC[C@H]2O[C@@H](n3c(NCc4ccc(Cl)c(Cl)c4)nc4c(N)ncnc43)[C@H](O)[C@@H]2O)cc1` was -24.9%; that for `OC[C@H]1O[C@@H](Oc2cc(O)cc(/C=C/c3ccc(O)cc3)c2)[C@H](O)[C@@H](O)[C@@H]1O` was -34.4%.
In the case of `CNCCn1c(=O)c2cc(OC)c(OC)cc2c2cnc3cc4c(cc3c21)OCO4` it was -81.7%.
In the case of `CN(C)C/C=C/C(=O)Nc1ccc(C(=O)Nc2cccc(Nc3ncc(Cl)c(-c4c[nH]c5ccccc45)n3)c2)cc1` it was -87.2%; in that of `CN1CC[C@@H](c2c(O)cc(O)c3c(=O)cc(-c4ccccc4Cl)oc23)[C@@H]1CO`, -90.1%.
